# Test results from publication PMC7862700, “An all-to-all approach to the identification of sequence-specific readers for epigenetic DNA modifications on cytosine”.
# Legend:
# Assay in all cases: DAPPL (digital affinity profiling via proximity ligation, sequencing); 10 mM Tris-HCl pH 7.5, 50 mM NaCl, 1 mM DTT, 4% glycerol, room temperature, 30 min; GST-TFs on glutathione beads, 16-mer random dsDNA library, 0.1% formaldehyde crosslink after washing; high values mean tight binding
# [1] = target: T1, FEV (Homo sapiens, UniProt Q99581 1-238); settings: protein: recombinant; tags: N-terminal GST; dsDNA, one strand shown
# T1 sequence: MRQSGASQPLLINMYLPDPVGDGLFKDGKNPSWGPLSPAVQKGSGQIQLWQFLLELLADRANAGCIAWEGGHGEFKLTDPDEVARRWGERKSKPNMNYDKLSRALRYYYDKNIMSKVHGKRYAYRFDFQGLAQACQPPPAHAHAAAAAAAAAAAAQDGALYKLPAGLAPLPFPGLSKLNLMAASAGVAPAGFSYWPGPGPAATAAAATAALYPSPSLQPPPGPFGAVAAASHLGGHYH
# Procedure, shortened: (§1)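 Human transcription factors carrying a GST fusion were produced in yeast, bound to glutathione beads, tagged with DNA barcodes and pooled together with a tag-only sample. Each pool was held with 200 nmole of a random double-stranded 16-mer DNA library in Tris/NaCl/DTT/glycerol buffer for 30 min at room temperature, then washed, crosslinked in 0.1% formaldehyde, proximity-ligated with BsaI/T4 ligase (1 h, 37 °C), PCR-amplified and sequenced on an Illumina NextSeq500. Binding signal is the read frequency of each hexamer for a given factor divided by its frequency in the tag-only sample.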
# [2] = target: ETV5 (Homo sapiens, UniProt P41161 1-510); settings: protein: recombinant; tags: N-terminal GST; dsDNA, one strand shown
# Chain of ETV5 (P41161 whole entry): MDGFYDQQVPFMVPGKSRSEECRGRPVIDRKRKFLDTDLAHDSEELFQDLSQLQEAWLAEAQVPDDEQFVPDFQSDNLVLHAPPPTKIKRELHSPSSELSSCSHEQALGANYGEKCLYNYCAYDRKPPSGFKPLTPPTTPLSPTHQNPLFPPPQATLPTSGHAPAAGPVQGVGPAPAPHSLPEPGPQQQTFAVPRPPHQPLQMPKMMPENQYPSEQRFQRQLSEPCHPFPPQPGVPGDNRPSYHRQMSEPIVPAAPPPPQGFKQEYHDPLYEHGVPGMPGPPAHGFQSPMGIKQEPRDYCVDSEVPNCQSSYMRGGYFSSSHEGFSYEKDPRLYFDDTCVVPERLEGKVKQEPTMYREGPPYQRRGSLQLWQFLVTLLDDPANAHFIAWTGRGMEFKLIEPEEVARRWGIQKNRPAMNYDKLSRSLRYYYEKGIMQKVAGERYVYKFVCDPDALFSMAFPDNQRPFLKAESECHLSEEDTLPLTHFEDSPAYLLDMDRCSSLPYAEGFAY
# Procedure, shortened: as §1
# [3] = target: HSF1 (Homo sapiens, UniProt Q00613 1-529); settings: protein: recombinant; tags: N-terminal GST; chain copies: 3; dsDNA, one strand shown
# Chain of HSF1 (Q00613 whole entry): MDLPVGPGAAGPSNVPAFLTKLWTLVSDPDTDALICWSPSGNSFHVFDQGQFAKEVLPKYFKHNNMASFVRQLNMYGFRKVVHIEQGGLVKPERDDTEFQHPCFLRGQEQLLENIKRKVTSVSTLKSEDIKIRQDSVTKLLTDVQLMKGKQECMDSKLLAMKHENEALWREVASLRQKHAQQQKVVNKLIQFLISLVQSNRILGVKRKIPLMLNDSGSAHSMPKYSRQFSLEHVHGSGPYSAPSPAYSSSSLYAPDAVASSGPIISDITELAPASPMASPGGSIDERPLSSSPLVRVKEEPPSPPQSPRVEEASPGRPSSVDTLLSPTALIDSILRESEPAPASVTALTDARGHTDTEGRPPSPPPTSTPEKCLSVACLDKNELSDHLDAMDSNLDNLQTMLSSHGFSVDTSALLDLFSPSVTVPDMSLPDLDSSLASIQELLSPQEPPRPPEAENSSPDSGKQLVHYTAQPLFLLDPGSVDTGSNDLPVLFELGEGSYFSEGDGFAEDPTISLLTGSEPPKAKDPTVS
# Procedure, shortened: as §1
# [4] = target: T2, SPIC (Homo sapiens, UniProt Q8N5J4 1-248); settings: protein: recombinant; tags: N-terminal GST; dsDNA, one strand shown
# T2 sequence: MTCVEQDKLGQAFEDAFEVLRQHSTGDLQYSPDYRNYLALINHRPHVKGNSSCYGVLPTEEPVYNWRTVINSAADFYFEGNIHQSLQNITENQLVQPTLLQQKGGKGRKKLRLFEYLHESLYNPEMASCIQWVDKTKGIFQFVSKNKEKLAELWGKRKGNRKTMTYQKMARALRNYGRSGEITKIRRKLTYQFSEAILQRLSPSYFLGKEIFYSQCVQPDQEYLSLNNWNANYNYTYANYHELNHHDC
# Procedure, shortened: as §1
# [5] = target: ELF4 (Homo sapiens, UniProt Q99607 1-663); settings: protein: recombinant; tags: N-terminal GST; dsDNA, one strand shown
# Chain of ELF4 (Q99607 whole entry): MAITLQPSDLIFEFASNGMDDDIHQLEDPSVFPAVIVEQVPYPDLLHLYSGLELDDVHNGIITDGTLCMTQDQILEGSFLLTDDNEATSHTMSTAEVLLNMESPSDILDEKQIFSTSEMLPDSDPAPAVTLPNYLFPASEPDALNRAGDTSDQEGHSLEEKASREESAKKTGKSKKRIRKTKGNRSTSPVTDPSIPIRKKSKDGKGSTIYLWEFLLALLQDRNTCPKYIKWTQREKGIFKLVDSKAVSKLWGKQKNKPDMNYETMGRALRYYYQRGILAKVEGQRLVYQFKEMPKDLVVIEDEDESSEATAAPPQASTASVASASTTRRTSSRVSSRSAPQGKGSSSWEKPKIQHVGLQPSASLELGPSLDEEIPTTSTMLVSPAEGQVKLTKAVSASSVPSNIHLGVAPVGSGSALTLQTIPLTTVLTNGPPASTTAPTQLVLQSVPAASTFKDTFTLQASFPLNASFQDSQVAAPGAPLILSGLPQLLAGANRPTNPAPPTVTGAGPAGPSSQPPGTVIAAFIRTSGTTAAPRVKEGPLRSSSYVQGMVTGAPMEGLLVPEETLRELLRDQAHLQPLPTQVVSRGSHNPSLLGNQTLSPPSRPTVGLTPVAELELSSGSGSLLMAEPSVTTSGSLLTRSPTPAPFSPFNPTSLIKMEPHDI
# Procedure, shortened: as §1
# [6] = target: T3, ELK4 (Homo sapiens, UniProt P28324-2 1-405); settings: protein: recombinant; tags: N-terminal GST; dsDNA, one strand shown
# T3 sequence: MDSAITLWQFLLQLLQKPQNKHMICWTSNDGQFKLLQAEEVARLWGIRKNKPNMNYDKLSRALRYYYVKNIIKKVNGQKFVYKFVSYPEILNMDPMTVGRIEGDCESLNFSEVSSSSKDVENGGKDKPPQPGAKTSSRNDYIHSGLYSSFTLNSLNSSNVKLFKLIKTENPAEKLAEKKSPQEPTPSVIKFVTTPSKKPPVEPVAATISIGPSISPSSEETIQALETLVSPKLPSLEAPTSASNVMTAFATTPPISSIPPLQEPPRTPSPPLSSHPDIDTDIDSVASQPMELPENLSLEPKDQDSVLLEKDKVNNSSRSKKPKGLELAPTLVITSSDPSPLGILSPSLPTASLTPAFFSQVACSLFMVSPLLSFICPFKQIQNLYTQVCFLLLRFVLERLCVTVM
# Procedure, shortened: as §1
# [7] = target: T4, ETV2 (Homo sapiens, UniProt O00321 1-342); settings: protein: recombinant; tags: N-terminal GST; dsDNA, one strand shown
# T4 sequence: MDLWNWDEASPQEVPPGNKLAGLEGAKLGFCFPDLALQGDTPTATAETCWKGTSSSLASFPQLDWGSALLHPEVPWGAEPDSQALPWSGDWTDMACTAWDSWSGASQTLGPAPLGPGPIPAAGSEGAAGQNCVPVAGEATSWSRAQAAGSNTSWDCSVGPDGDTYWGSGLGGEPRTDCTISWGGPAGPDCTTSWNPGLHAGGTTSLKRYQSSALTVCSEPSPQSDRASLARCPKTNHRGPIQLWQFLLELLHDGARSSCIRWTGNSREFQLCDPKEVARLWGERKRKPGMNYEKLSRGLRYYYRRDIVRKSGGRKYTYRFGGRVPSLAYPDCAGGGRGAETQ
# Procedure, shortened: as §1
# [8] = target: T5, ELF3 (Homo sapiens, UniProt P78545 1-371); settings: protein: recombinant; tags: N-terminal GST; dsDNA, one strand shown
# T5 sequence: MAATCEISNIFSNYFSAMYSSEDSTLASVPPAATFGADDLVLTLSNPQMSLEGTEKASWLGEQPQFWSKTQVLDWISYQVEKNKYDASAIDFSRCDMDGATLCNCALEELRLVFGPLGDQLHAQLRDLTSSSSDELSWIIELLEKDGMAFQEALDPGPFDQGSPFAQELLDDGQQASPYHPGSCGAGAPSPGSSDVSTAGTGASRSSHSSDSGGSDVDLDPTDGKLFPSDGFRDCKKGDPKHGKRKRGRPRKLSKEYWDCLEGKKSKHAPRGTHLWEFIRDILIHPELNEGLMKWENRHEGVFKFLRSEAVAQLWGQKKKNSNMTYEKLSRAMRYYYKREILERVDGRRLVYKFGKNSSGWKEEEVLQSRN
# Procedure, shortened: as §1
# [9] = target: CRX (Homo sapiens, UniProt O43186 1-299); settings: protein: recombinant; tags: N-terminal GST; dsDNA, one strand shown
# Chain of CRX (O43186 whole entry): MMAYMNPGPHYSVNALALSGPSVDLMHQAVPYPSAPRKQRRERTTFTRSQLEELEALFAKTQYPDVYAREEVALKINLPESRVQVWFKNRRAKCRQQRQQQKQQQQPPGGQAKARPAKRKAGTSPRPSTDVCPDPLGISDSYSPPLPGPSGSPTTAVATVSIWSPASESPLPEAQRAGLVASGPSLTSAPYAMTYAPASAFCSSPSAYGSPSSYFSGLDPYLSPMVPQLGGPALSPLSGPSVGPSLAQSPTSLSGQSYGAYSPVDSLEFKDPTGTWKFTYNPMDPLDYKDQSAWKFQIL
# Procedure, shortened: as §1
# [10] = target: ETV1 (Homo sapiens, UniProt P50549 1-477); settings: protein: recombinant; tags: N-terminal GST; dsDNA, one strand shown
# Chain of ETV1 (P50549 whole entry): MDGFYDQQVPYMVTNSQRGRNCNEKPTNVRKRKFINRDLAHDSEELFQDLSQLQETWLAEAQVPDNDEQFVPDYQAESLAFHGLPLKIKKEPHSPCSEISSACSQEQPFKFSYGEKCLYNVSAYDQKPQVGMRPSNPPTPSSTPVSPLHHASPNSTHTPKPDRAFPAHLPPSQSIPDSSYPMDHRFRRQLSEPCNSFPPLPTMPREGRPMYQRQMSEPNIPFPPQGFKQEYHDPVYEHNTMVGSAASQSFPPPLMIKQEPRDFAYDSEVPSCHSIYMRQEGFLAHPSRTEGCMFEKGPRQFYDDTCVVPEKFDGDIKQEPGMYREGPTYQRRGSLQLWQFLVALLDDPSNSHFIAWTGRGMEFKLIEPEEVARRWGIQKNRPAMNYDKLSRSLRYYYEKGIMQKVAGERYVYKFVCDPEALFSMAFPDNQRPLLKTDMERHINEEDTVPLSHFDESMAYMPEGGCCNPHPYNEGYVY
# Procedure, shortened: as §1
sequence,measurement,setting,value
CTCTCC,binding signal,[1],"1.32 fold enrichment (6-mer frequency, TF over GST control)"
same,binding signal,[2],"1.24 fold enrichment (6-mer frequency, TF over GST control)"
same,binding signal,[3],"1.32 fold enrichment (6-mer frequency, TF over GST control)"
same,binding signal,[4],"1.41 fold enrichment (6-mer frequency, TF over GST control)"
same,binding signal,[5],"1.5 fold enrichment (6-mer frequency, TF over GST control)"
same,binding signal,[6],"1.37 fold enrichment (6-mer frequency, TF over GST control)"
same,binding signal,[7],"1.32 fold enrichment (6-mer frequency, TF over GST control)"
same,binding signal,[8],"1.6 fold enrichment (6-mer frequency, TF over GST control)"
same,binding signal,[9],"1.15 fold enrichment (6-mer frequency, TF over GST control)"
same,binding signal,[10],"1.42 fold enrichment (6-mer frequency, TF over GST control)"
